Screening data: PubChem BioAssay, Paczesny and Yang Labs, IUPUI and University of Michigan
This excerpt belongs to a sample that is enriched for hits.
ST2 inh: blocks human ST2 binding to IL-33. AlphaLISA ST2-Fc/biotin-IL-33 interaction, 1 h. AID 1259354. Q01638. inhibition, % for hits at 17 µM. 2.3% of 78,000 active; in the data active = inhibition above about 30%
Target sequence (Q01638 whole entry, looked up): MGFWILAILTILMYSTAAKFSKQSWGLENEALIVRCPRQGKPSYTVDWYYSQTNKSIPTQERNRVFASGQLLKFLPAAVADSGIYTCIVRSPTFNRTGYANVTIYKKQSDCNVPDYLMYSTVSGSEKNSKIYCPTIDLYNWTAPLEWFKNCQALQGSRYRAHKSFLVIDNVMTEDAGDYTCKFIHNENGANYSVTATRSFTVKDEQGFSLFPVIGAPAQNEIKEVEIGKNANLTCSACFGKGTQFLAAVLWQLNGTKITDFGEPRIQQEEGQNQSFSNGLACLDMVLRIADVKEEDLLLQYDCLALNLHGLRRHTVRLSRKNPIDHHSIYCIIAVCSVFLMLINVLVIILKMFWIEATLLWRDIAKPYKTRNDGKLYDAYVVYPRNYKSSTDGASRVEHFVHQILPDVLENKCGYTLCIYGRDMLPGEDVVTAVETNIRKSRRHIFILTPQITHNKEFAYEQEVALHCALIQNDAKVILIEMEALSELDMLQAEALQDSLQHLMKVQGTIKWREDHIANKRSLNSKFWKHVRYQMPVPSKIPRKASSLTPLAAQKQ
Numbers without * were called inactive; ! = repeats disagree.

How did Cc1ncc(CN2CCCC(C(=O)Nc3ccc(-c4cscn4)cc3)C2)s1 (configuration not stated) do in these assays?
ST2 inh: inactive

What do the screens show for `CC1=C(C(=O)Nc2ccc(F)cc2)C(c2ccc(C)cc2)C2=C(CC(C)(C)CC2=O)N1` (configuration not stated)?
ST2 inh: inactive

Results for CCCC1C(C#N)=C(N)Oc2n[nH]c(CC(=O)OC)c21 (configuration not stated) ?
ST2 inh: inactive

Results for O=c1c2sccc2n(Cc2ccccc2)c(=O)n1-c1cc(F)ccc1F ?
ST2 inh: inactive

What do the screens show for `CCOc1cccc2cc(C(N)=O)c(=Nc3ccc(C)cc3)oc12`?
ST2 inh: inactive

Results for CC(C)OC(=O)c1c(NC(=O)COc2ccc(F)cc2F)sc2c1CCC2 ?
ST2 inh: inactive

What do the screens show for `O=C(O)CCn1c(Cc2ccccc2)n[nH]c1=O`?
ST2 inh: inactive

How did COc1ccccc1/C=C/C1=NC(=C\c2ccc(Cl)cc2Cl)/C(=O)O1 do in these assays?
ST2 inh: inactive

What do the screens show for `Cc1ccc(OC2CCN(C(=O)C3CCC(=O)N(CCN4CCOCC4)C3)CC2)cc1` (configuration not stated)?
ST2 inh: inactive

Results for CCN(CC)c1ccc(NC(=O)CCN2C(=O)c3ccccc3C2=O)cc1 ?
ST2 inh: inactive

What do the screens show for `O=C(COc1ccc([N+](=O)[O-])cc1)Nc1cccc(I)c1`?
ST2 inh: inactive

Results for COc1ccc(Cl)cc1C(=O)Nc1ccc(C)c(-c2nc3ncccc3o2)c1 ?
ST2 inh: 35%*

Results for CCOC(=O)c1nn(CCc2ccc(OC)cc2)c2c1CN(C(=O)c1cc(C)nc(C)n1)CC2 ?
ST2 inh: 30%*

Results for COc1ccc(/C=C2/SC(N3CCN(C)CC3)=NC2=O)cc1OC ?
ST2 inh: inactive

Results for Cc1cc(C)c2ccc(NN)nc2c1O ?
ST2 inh: 34%*

Results for O=C(NCc1cccs1)c1ccc2c(c1)N(Cc1ccc(F)cc1Cl)C(=O)CS2 ?
ST2 inh: inactive

How did COc1ccc2cc3cc(C(=O)NCCN4CCOCC4)oc3nc2c1 do in these assays?
ST2 inh: inactive

Results for O=c1[nH]c(/C=C\c2ccccc2Cl)nc2ccccc12 ?
ST2 inh: 44%*

What do the screens show for `O=C(NC1CCCC1)C1CCC(=O)N1Cc1ccc(F)cc1` (configuration not stated)?
ST2 inh: inactive

How did CC(=O)N1C(=O)C(=O)c2ccccc21 do in these assays?
ST2 inh: inactive

What do the screens show for `O=C(CN1CCN(Cc2ccccc2F)S1(=O)=O)Nc1ccccc1`?
ST2 inh: inactive

What do the screens show for `COc1ccc2oc(=O)c(C(=O)Nc3ccccc3F)cc2c1`?
ST2 inh: inactive

What do the screens show for `O=C(NCc1cccnc1)c1cccc(Br)c1`?
ST2 inh: inactive

How did Cc1ncsc1CCc1nc(C2CC2)nn1-c1ccccn1 do in these assays?
ST2 inh: inactive

What do the screens show for `COc1ccc2oc(=Nc3ccc(Cl)cc3Cl)c(C(=O)NC(C)=O)cc2c1`?
ST2 inh: 33%*

How did OC1(c2ccccc2)CCN(c2nccc(CCC(F)(F)F)n2)C1 (configuration not stated) do in these assays?
ST2 inh: inactive

How did CCNc1ccc(Cl)cc1[N+](=O)[O-] do in these assays?
ST2 inh: 31%*

What do the screens show for `CCSc1nc2c(c(=O)[nH]1)C(c1ccccc1OC)C1=C(CC(C)(C)CC1=O)N2` (configuration not stated)?
ST2 inh: inactive

Results for CCOc1ccc(-c2csc(/C(C#N)=C/c3ccc(OC)cc3)n2)cc1 ?
ST2 inh: 54%*

What do the screens show for `CCOC(=O)c1nn(Cc2ccc(OC)cc2)c2c1CN(C(=O)C1CCCO1)CC2` (configuration not stated)?
ST2 inh: inactive

What do the screens show for `CCC1CCCCN1CCCNC(=O)c1cn(CC)c(=O)c2cc(OC)c(OC)cc12` (configuration not stated)?
ST2 inh: inactive

Results for COc1cccc(N2CCN(c3ncnc4c3cnn4-c3ccc(Cl)cc3)CC2)c1 ?
ST2 inh: inactive

How did COc1cc(NC2CCCc3sc(C)nc32)ncn1 (configuration not stated) do in these assays?
ST2 inh: inactive

Results for Cc1cc(-c2cc(N)nc3[nH]ccc23)cnc1N ?
ST2 inh: inactive

How did COC(=O)[C@@H]1Cc2ncn(C(C)C)c2CN1S(=O)(=O)c1ccc(OC)cc1 do in these assays?
ST2 inh: inactive

What do the screens show for `CN(C)c1ccc(/C=C2/C(=O)c3ccc(C(=O)O)cc3C2=O)cc1`?
ST2 inh: inactive

Results for N#Cc1nc(COc2ccc(Br)cc2)oc1NCCN1CCOCC1 ?
ST2 inh: inactive

How did CC(=O)NCCOc1ccc(C(=O)N2C[C@@H]3C4CCC(CC4)[C@@H]3C2)cc1 do in these assays?
ST2 inh: inactive

How did CC1(C)Cc2nc3sc4c(=O)[nH]cnc4c3cc2CS1 do in these assays?
ST2 inh: 80%*

Results for COc1ccc(C2=NN(S(=O)(=O)c3ccccc3)C(c3ccc(C)cc3)C2)cc1OC (configuration not stated) ?
ST2 inh: inactive

What do the screens show for `O=C(Nc1cc(Cl)cc(Cl)c1)c1cnc2n(c1=O)CCS2`?
ST2 inh: inactive

Results for CC(C)C(NC(=O)c1ccco1)C(=O)O (configuration not stated) ?
ST2 inh: 32%*

Results for O=C1c2ccccc2C(=O)N1CN(C(=O)c1ccccc1)c1ccc(Br)cc1 ?
ST2 inh: inactive

How did CC(C)c1cc(C(=O)NCCN2N=C(c3ccccc3)CCC2=O)n(C)n1 do in these assays?
ST2 inh: inactive

What do the screens show for `O=C1C(Nc2ccc(O)cc2)=CC(=NS(=O)(=O)c2cccs2)c2ccccc21`?
ST2 inh: 88%*

How did O=C(/C=C/c1ccc(O)c2c1C(C(=O)O[C@H](Cc1ccc(O)c(O)c1)C(=O)O)C(c1ccc(O)c(O)c1)O2)O[C@H](Cc1ccc(O)c(O)c1)C(=O)O (some centres not stated) do in these assays?
ST2 inh: inactive

Results for CCCc1cc(-c2cc(NC3CCNCC3)nc3[nH]ccc23)nc(C)n1 ?
ST2 inh: 38%*

What do the screens show for `COc1ccc(Cl)cc1NC(=O)c1cc2c(=O)n3ccccc3nc2s1`?
ST2 inh: 37%*

What do the screens show for `O=C(O)c1ccc(N=Cc2cc(Br)ccc2O)cc1`?
ST2 inh: inactive

How did O=C(CSc1nc2ccccc2o1)Nc1ccc(F)c(F)c1 do in these assays?
ST2 inh: inactive

Results for c1ccc(C2=Nc3ccccc3SC2)cc1 ?
ST2 inh: inactive

How did Cc1ccc(S(=O)(=O)N(C)CC(=O)NC2CCCCCC2)cc1 do in these assays?
ST2 inh: inactive

What do the screens show for `COc1ccc(/C=C(/NC(=O)c2ccco2)C(=O)Nc2ccc(Br)cc2)cc1`?
ST2 inh: inactive

How did COc1cc(NC(=S)N[C@H]2CO[C@H]3[C@@H]2OC[C@@H]3n2nnnc2-c2ccc(N(C)C)cc2)cc(OC)c1 do in these assays?
ST2 inh: inactive

What do the screens show for `COc1ccc(OC)c(C2NC(=O)NC(C)=C2C(=O)Nc2ccccn2)c1` (configuration not stated)?
ST2 inh: inactive

What do the screens show for `CCN(Cc1ccccc1)S(=O)(=O)c1ccc2c(c1)CCC(=O)N2`?
ST2 inh: inactive
